# Reference: the supplement of paper PMC8728848
# The sample as a whole holds a higher share of the strongest signals than the screen did.
# Assays:
# Experiment in all cases: glycan array binding signal (z-score within array); higher = stronger binding
# Details in all cases: glycan notation: IUPAC condensed, linker removed
# [1] = target: Fuc(a1-2)Gal(b1-3)GalNAc(a1-3)[Fuc(a1-2)]Gal(b1-4)GlcNAc
# Procedure, shortened: (§1)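 Columns mapping to the same glycan were averaged after glycan names were converted to IUPAC-condensed notation. The data come from 3228 arrays in the Consortium for Functional Glycomics database, limited to those with an available protein sequence. Binding is reported as a within-array Z-score averaged across arrays of one protein sequence and across linkers.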
# [2] = target: Fuc(a1-2)Gal(b1-3)[Fuc(a1-4)]GlcNAc(b1-2)Man(a1-3)[Fuc(a1-2)Gal(b1-3)[Fuc(a1-4)]GlcNAc(b1-2)Man(a1-3)]Man(b1-4)GlcNAc(b1-4)GlcNAc
# Procedure, shortened: as §1
# [3] = target: Fuc(a1-2)Gal(b1-3)[Fuc(a1-4)]GlcNAc(b1-3)[Gal(b1-4)GlcNAc(b1-6)]Gal(b1-4)Glc
# Procedure, shortened: as §1
# [4] = target: Fuc(a1-2)Gal(b1-4)Fuc(a1-3)]GlcNAc(b1-2)Man(a1-3)[Fuc(a1-2)Gal(b1-4)[Fuc(a1-3)]GlcNAc(b1-2)Man(a1-6)]Man(b1-4)GlcNAc(b1-4)GlcNAc
# Procedure, shortened: as §1
# [5] = target: Fuc(a1-2)Gal(b1-4)GlcNAc(b1-2)Man(a1-3)[Fuc(a1-2)Gal(b1-4)GlcNAc(b1-2)Man(a1-6)]Man(b1-4)GlcNAc(b1-4)GlcNAc
# Procedure, shortened: as §1
# [6] = target: Fuc(a1-2)[Gal(a1-3)]Gal(b1-3)GlcNAc
# Procedure, shortened: as §1
# [7] = target: Fuc(a1-2)[Gal(a1-3)]Gal(b1-4)GlcNAc(b1-3)GalNAc
# Procedure, shortened: as §1
# [8] = target: Fuc(a1-2)[GalNAc(a1-3)]Gal(b1-3)GlcNAc(b1-3)GalNAc
# Procedure, shortened: as §1
# [9] = target: Fuc(a1-3)[Gal(b1-4)]Glc6S
# Procedure, shortened: as §1
# [10] = target: Fuc(a1-3)[Gal(b1-4)]GlcNAc(b1-6)GalNAc
# Procedure, shortened: as §1
# Fuc(b1-3)GlcNAc = target: Fuc(b1-3)GlcNAc
# Procedure, shortened: as §1
# Gal(a1-2)Gal = target: Gal(a1-2)Gal
# Procedure, shortened: as §1
# Gal(a1-3)Gal = target: Gal(a1-3)Gal
# Procedure, shortened: as §1
# Gal(a1-3)Gal(b1-3)GlcNAc = target: Gal(a1-3)Gal(b1-3)GlcNAc
# Procedure, shortened: as §1
# Gal(a1-3)Gal(b1-4)Glc = target: Gal(a1-3)Gal(b1-4)Glc
# Procedure, shortened: as §1
# [11] = target: Gal(a1-3)Gal(b1-4)GlcNAc(b1-2)Man(a1-3)[Gal(a1-3)Gal(b1-4)GlcNAc(b1-2)Man(a1-6)]Man(b1-4)GlcNAc(b1-4)GlcNAc
# Procedure, shortened: as §1
# Gal(a1-4)GlcNAc = target: Gal(a1-4)GlcNAc
# Procedure, shortened: as §1
# [12] = target: Gal(b1-3)GalNAc(b1-4)[Neu5Ac(a2-3)]Gal(b1-4)Glc
# Procedure, shortened: as §1
# [13] = target: Gal(b1-3)GlcNAc(b1-2)Man(a1-3)[GlcNAc(b1-4)][Gal(b1-3)GlcNAc(b1-2)Man(a1-6)]Man(b1-4)GlcNAc(b1-4)GlcNAc
# Procedure, shortened: as §1
# [14] = target: Gal(b1-3)GlcNAc(b1-3)GalNAc
# Procedure, shortened: as §1
# [15] = target: Gal(b1-3)[Fuc(a1-4)]GlcNAc(b1-2)Man
# Procedure, shortened: as §1
# [16] = target: Gal(b1-3)[Fuc(a1-4)]GlcNAc(b1-2)Man(a1-3)[Gal(b1-3)[Fuc(a1-4)]GlcNAc(b1-2)Man(a1-6)]Man(b1-4)GlcNAc(b1-4)[Fuc(a1-6)]GlcNAc
# Procedure, shortened: as §1
# [17] = target: Gal(b1-3)[GlcNAc(b1-6)]GalNAc
# Procedure, shortened: as §1
# [18] = target: Gal(b1-4)GlcNAc(b1-2)Man(a1-3)[Gal(b1-4)GlcNAc(b1-2)Man(a1-6)][GlcNAc(b1-4)]Man(b1-4)GlcNAc(b1-4)[Fuc(a1-6)]GlcNAc
# Procedure, shortened: as §1
# [19] = target: Gal(b1-4)GlcNAc(b1-2)Man(a1-6)Man(b1-4)GlcNAc(b1-4)GlcNAc
# Procedure, shortened: as §1
# [20] = target: Gal(b1-4)GlcNAc(b1-2)[Gal(b1-4)GlcNAc(b1-6)]Man(a1-6)[GlcNAc(b1-4)][Gal(b1-4)GlcNAc(b1-2)[Gal(b1-4)GlcNAc(b1-4)]Man(a1-3)]Man(b1-4)GlcNAc(b1-4)[Fuc(a1-6)]GlcNAc
# Procedure, shortened: as §1
# [21] = target: Gal(b1-4)GlcNAc(b1-3)Gal(b1-3)GalNAc
# Procedure, shortened: as §1
# [22] = target: Gal(b1-4)GlcNAc(b1-3)Gal(b1-3)GlcNAc
# Procedure, shortened: as §1
# [23] = target: Gal(b1-4)GlcNAc(b1-3)Gal(b1-4)GlcNAc(b1-3)Gal(b1-4)GlcNAc(b1-3)Gal(b1-4)GlcNAc(b1-2)[Gal(b1-4)GlcNAc(b1-3)Gal(b1-4)GlcNAc(b1-3)Gal(b1-4)GlcNAc(b1-3)Gal(b1-4)GlcNAc(b1-6)]Man(a1-6)[Gal(b1-4)GlcNAc(b1-3)Gal(b1-4)GlcNAc(b1-3)Gal(b1-4)GlcNAc(b1-3)Gal(b1-4)GlcNAc(b1-2)Man(a1-3)]Man(b1-4)GlcNAc(b1-4)[Fuc(a1-6)]GlcNAc
# Procedure, shortened: as §1
# [24] = target: Gal(b1-4)GlcNAc(b1-3)Gal(b1-4)GlcNAc(b1-3)GalNAc
# Procedure, shortened: as §1
binder,measurement,setting,value
"AT1G80310(18) (Arabidopsis thaliana), Q0WP36 (protein) METTTTPLLPGDRSRCGWLRRRLRLKNPLSSELSGAVGDLGTFIPIVLTLTLVSNLDLSTTLIFTGFYNIATGLLFDIPMPVQPMKSIAAVAVSESPHLTPSQIAAAGASTAATLLLLGATGAMSFLYNIIPLPVVRGVQLSQGLQFAFTAIKYVRFNYDTATLKPSSSPRIWLGLDGLILALAALLFIILSTGSGNDREAEDGDLAETSSNESQSRRRRLRLLSSIPSALIVFALGLVLCFIRDPSIFKDLKFGPSKFHILRISWDDWKIGFLRAAIPQIPLSVLNSVIAVCKLSNDLFDKELSATTVSISVGVMNLIGCWFGAMPVCHGAGGLAGQYRFGARSGLSVIFLGIGKLIVGLVFGNSFVRILSQFPIGILGVLLLFAGIELAMASKDMNSKEDSFIMLVCAAVSMTGSSAALGFGCGVVLYLLLKLRTLDCSSVTLFSRSSDESQVDSEAAPRDV",glycan array binding signal (z-score),[1],-0.505
same,glycan array binding signal (z-score),[2],-0.097
same,glycan array binding signal (z-score),[3],-0.71
same,glycan array binding signal (z-score),[4],4.04
same,glycan array binding signal (z-score),[5],3.83
same,glycan array binding signal (z-score),[6],2.6
same,glycan array binding signal (z-score),[7],-1.01
same,glycan array binding signal (z-score),[8],0.205
same,glycan array binding signal (z-score),[9],1.38
same,glycan array binding signal (z-score),[10],0.051
same,glycan array binding signal (z-score),Fuc(b1-3)GlcNAc,-0.095
same,glycan array binding signal (z-score),Gal(a1-2)Gal,0.558
same,glycan array binding signal (z-score),Gal(a1-3)Gal,3.63
same,glycan array binding signal (z-score),Gal(a1-3)Gal(b1-3)GlcNAc,3.82
same,glycan array binding signal (z-score),Gal(a1-3)Gal(b1-4)Glc,-0.294
same,glycan array binding signal (z-score),[11],-0.855
same,glycan array binding signal (z-score),Gal(a1-4)GlcNAc,0.748
same,glycan array binding signal (z-score),[12],-0.754
same,glycan array binding signal (z-score),[13],1.46
same,glycan array binding signal (z-score),[14],0.082
same,glycan array binding signal (z-score),[15],2.96
same,glycan array binding signal (z-score),[16],-0.645
same,glycan array binding signal (z-score),[17],0.239
same,glycan array binding signal (z-score),[18],4.28
same,glycan array binding signal (z-score),[19],-0.165
same,glycan array binding signal (z-score),[20],2.65
same,glycan array binding signal (z-score),[21],-0.393
same,glycan array binding signal (z-score),[22],1.15
same,glycan array binding signal (z-score),[23],-0.802
same,glycan array binding signal (z-score),[24],-0.75
